Screening results deposited in PubChem BioAssay by several laboratories.
PrP 5UTR inh: suppresses PrP 5' UTR mRNA reporter expression; inhibition, % (test concentration not listed); cell-based PrP 5' UTR mRNA reporter, plate reader; 340,000 tested, 0.35% active; in the data active means inhibition above about 52%; further: 0 = median of the neutral control wells
DUSP3 inh: DUSP3 (human) phosphatase inhibition. P51452. recombinant VHR phosphatase, pNPP absorbance. inhibition, % at 13.3 µM. 290,000 tested, 0.52% active; in the data active means inhibition above about 50%
Target sequence (P51452 whole entry, looked up): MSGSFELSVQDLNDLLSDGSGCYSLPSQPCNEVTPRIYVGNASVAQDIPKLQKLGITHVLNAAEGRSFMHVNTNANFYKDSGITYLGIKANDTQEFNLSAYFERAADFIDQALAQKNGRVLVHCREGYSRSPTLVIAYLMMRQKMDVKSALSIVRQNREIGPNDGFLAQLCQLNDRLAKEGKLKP
BJeLR lethal: BJeLR cell viability loss | BJeLR (HRASV12) viability, CellTiter-Glo ATP luminescence, 48 h | inhibition, % (test concentration not listed) | 300,000 tested, 0.17% active; in the data active means inhibition above about 50%
PrPC TRFRET: cell surface PrPC inhibition, primary TR-FRET screen | TR-FRET read-out | inhibition, % at 13.8 µM | 370,000 tested, 0.43% active | AID 720596; in the data active means inhibition above about 24%; further: 0% = median of the test wells and 100% = reference compound wells
MazEF act: activators of E. coli MazEF toxin-antitoxin RNase. P0AE70. FAM/BHQ RNA-DNA oligo cleavage fluorescence, 5 h. activation, % at 20 µM. 350,000 tested, 0.32% active. AID 504720; in the data active means activation above about 50%
Target sequence (P0AE70 whole entry, looked up): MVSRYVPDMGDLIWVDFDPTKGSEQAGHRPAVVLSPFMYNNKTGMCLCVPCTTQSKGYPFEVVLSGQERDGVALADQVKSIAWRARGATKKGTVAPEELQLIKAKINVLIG
PfHsp40 yeast: compounds rescuing yeast from Plasmodium falciparum HSP40 toxicity; growth rescue, % at 12.5 µM; S. cerevisiae expressing PfHsp40, growth rescue, ATP luminescence; 340,000 tested, 0.68% active; in the data active means growth rescue above about 28%, passing the limit was not always enough;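 further: yeast W303a lacking pdr1 and pdr3 grown in galactose medium; growth measured after three days at 30 °C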
* marks the source's active call; other numbers are inactive results; x = no result given; + = active, no number. In the library only some 2.1% were active in any assay of this set; here they are far more common.

SMILES	PrP 5UTR inh	DUSP3 inh	BJeLR lethal	PrPC TRFRET	MazEF act	PfHsp40 yeast
CCn1c(CNc2ccc(Cl)cc2)nnc1SCc1ccccc1	-15	18	1	17	3	120*
Cc1ccc(N=Cc2c(O)n(-c3ccc(C)cc3)c(=O)[nH]c2=O)cc1	-7	x	11	6	6	1
N#Cc1c(N)n[nH]c1CCCN	-22	51*	7	1	-1	-1
CCn1nc(C)cc1C(=O)N1CCCC(C(=O)c2ccc(Oc3ccccc3)cc2)C1 (stereo not drawn)	-1	57*	1	2	-12	1
N#CC(C(=O)NCCc1ccccc1)c1nc2ccccc2nc1N1CCOCC1 (stereo not drawn)	-9	2	8	2	928*	3
NC1=NC[C@@H](Cc2ccc(O)cc2)N1CCC12CC3CC(CC(C3)C1)C2	5	x	1	11	-1	48*
CCCCCCCCSc1n[nH]c(N)n1	5	-2	-4	11	-6	1
CCC(=O)NC(c1cccs1)c1cc([N+](=O)[O-])c2cccnc2c1O (stereo not drawn)	-13	-2	16	-17	-5	0
COc1ccc2nc3cc(Cl)ccc3c(C#N)c2c1	-14	16	2	0	142*	-1
O=C(Nc1ccn(Cc2c(F)c(F)c(F)c(F)c2F)n1)c1ccc(COc2ccccc2Cl)cc1	1	52*	-2	5	3	-1
COCc1ccc(CN2CCC(N3CCC(C(=O)N4CCCC4)CC3)CC2)o1	-22	52*	1	1	0	0
COc1ccccc1C(=O)OCc1ccc2sc(C)nc2c1	-26	17	4	-4	-1	1
CC1CCN(CCCNC(=O)c2ccc(N3CCCC3=O)cc2)CC1	-1	36	17	4	1	1
Cc1cc(C)cc(NC(=O)COC(=O)Cc2ccccc2F)c1	-32	x	x	0	5	1
Cn1cnc2c1c(=O)n(Cc1cccc(Br)c1)c(=O)n2C	-14	7	-3	0	1	0
CN(C)C(=O)CSc1nc(-c2ccccc2)c(-c2ccccc2)o1	-25	51*	-5	-9	-6	8
Cc1cc(C)nc(N2CCCC(C(=O)Nc3ccc(F)cc3)C2)n1 (stereo not drawn)	-58	17	3	-3	5	0
COCCNC(=O)C1(C)CCN(C(=O)c2cc(C)n(C(C)(C)C)n2)C1 (stereo not drawn)	x	x	x	-6	x	x
C/C(CC(=O)Nc1cc(C)ccn1)=N\NC(=O)C(=O)Nc1cccc(C)c1	-57	2	-2	6	195*	-1
O=C(Nc1ccccc1N1CCOCC1)c1cc2c(s1)CCCCC2	-29	33	-7	-5	0	73*
COc1ccc(C)cc1NC(=O)CSc1nnc(-c2n[nH]c3c2CCC3)n1N	x	x	x	-3	x	x
C/C(=N\N=C(/N)SC1CC(=O)N(c2ccc(Cl)c(Cl)c2)C1=O)c1cccs1 (stereo not drawn)	-22	10	-7	-2	-9	37*
COc1cc2c(C#N)c(N3CCCCC3)nc(N)c2c(N)n1	7	-27	-9	-2	56*	2
Cc1ccc(Cc2c(C(C)(C)C)nc3cc(C)c(Br)c(C)n23)cc1	x	x	x	4	x	x
O=C(Nc1cccc(Cl)c1)c1ccc2c(c1)SC1=NS(=O)(=O)CCN12	-5	21	x	-7	136*	-1
SMILES	PrP 5UTR inh	DUSP3 inh	BJeLR lethal	PrPC TRFRET	MazEF act	PfHsp40 yeast
Cc1ccccc1-n1cnc2cc(NCc3cccs3)ccc21	-17	36	3	15	5	1
CCCc1[nH]nc2c1C(c1ccccc1OC)C(C#N)=C(N)O2 (stereo not drawn)	3	21	-8	-2	7	-1
CCCNC(=O)C1CCN(c2ccc(S(=O)(=O)N3CCOCC3)cc2Cl)CC1	-9	57*	-2	-2	3	-1
CN1C(=O)Cc2cc(S(=O)(=O)N3CCN(c4cccc(C(F)(F)F)c4)CC3)ccc21	-2	52*	2	2	3	-1
N#Cc1ccccc1N1CCN(C(=O)c2ccc(NC(=O)c3ccc(Br)o3)cc2)CC1	-10	x	x	x	-4	0
COCCn1c(SCCN2CCOCC2)nc2c1c(=O)[nH]c(=O)n2C	-16	58*	17	6	9	0
CC(=O)OCC(=O)C1(O)CCC2C3CCC4CC(O)CCC4(C)C3C(=O)CC21C (stereo not drawn)	x	x	x	5	x	x
O=C(CCc1cn2ccccc2n1)NC1CCCc2c1cnn2-c1ccccc1F (stereo not drawn)	-4	50*	13	5	4	1
Cc1ccc(Cl)cc1OCC(=O)NCCOC(=O)Nc1sc(=S)n(C)c1C	-22	55*	-2	-3	2	-1
CC(C)(C)C(=O)Nc1nc(C2CCCN2S(=O)(=O)c2ccc(Cl)cc2)cs1 (stereo not drawn)	-16	6	-1	11	50*	1
C=C1C(=O)O[C@@]23[C@H]1CC[C@@H](C)[C@@H]2CC[C@@]1(C)O[C@@H]31	7	x	x	x	1	0
CCOc1ccc(NCc2cc3c(C(C)(C)C)nn(-c4ccccc4)c3[nH]c2=O)cc1	0	4	-3	0	-6	43*
COc1ccc2sc(-c3ccc(S(C)(=O)=O)cc3)c(-c3ccc(SC)cc3)c2c1	-17	x	x	-8	-3	-1
COC(=O)c1ccc(/C=N/Nc2nc(-c3ccc(C)cc3)cs2)cc1	-16	0	13	x	52*	0
Cc1ccc(NC(=O)CCNC(=O)c2ccc([N+](=O)[O-])cc2)cc1C	-17	21	-7	-34	8	2
Cc1ccc(-c2nc(-c3ccncc3)no2)cc1Cl	-58	49	-2	3	-14	0
CC(=O)N[C@@H](Cc1c[nH]c2ccccc12)C(=O)OCC(=O)Nc1cc(C)on1	-10	x	x	7	3	-1
Cc1ccc(-n2c(O)c(/C=N/NC(=O)C3COc4ccccc4O3)c3ccccc3c2=O)cc1 (stereo not drawn)	-36	3	8	2	-8	205*
CCCCCCCCCCCC(=O)c1c(O)cccc1O	-2	6	2	7	-14	165*
O=[N+]([O-])c1cccc(C2CC(c3ccccc3)=NN2c2ccccc2)c1 (stereo not drawn)	-11	-4	-7	2	9	-1
Cc1cccc(NC(=O)CNC(=O)c2cccc(-n3cccc3)c2)c1C	-5	x	-5	9	3	1
COC(=O)C1=C(C)N(C)C(=O)NC1c1cc2c(cc1[N+](=O)[O-])OCO2 (stereo not drawn)	-21	8	2	-5	-44	35*
Cn1c(SCC(=O)NNC(=O)c2ccccc2O)nnc1-c1ccccc1	8	-11	11	-3	2	106*
COc1cc([N+](=O)[O-])cc(/C=N/NC(=O)C(O)(c2ccccc2)c2ccccc2)c1O	-10	-10	-4	-2	4	30*
CCOc1ccc2nc(NC(=O)Cn3c(C)csc3=O)sc2c1	-13	x	x	4	1	x
Cc1csc2nc(CCNS(=O)(=O)c3ccc4c(c3)OCCO4)cn12	-25	29	5	5	-1	-1
